Among the test systems are T-47D breast; BT-549 breast; MDA-MB-435 melanoma; SW-620 colon; MCF7 breast; HCT-116 colon; HCC-2998 colon; KM12 colon.
What all share (assay): NCI-60 one-dose screen, 48 h (100 = growth as untreated, 0 = no growth, -100 = all killed)
Holding throughout (conditions): 10 µM unless noted

Structures are written as SMILES. This is part of a sample that, as a whole, favours compounds with a hit. Of some 83,000 tested, about 20% had one in any assay.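 Step 1: grow cells in 96-well plates. Step 2: add test compound at a single concentration. Step 3: incubate 48 h. Step 4: record percent growth.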 A number with no mark means an inactive call. Active and inactive are the calls of the source. Rule for the calls: active = growth percent below 10; inactive = the rest.

`CCN(CC)S(=O)(=O)c1ccc(S(=O)(=O)N2CCC[C@@H](C(=O)N3CCN(C(=O)OC(C)(C)C)CC3)C2)cc1`: the growth was 44.5% in the test on T-47D breast; 61.5% with BT-549 breast; 60.6% in the test with MDA-MB-435 melanoma; 80.4% in the test with SW-620 colon; 49.3% in the test with MCF7 breast; 54.1% in the test with HCT-116 colon. Moreover, the figures for the growth in the test on HCC-2998 colon and in the test with KM12 colon were 89.6% and 76.9%, respectively.

In the case of `Cn1cc(C(=O)c2nc(-c3c[nH]c4ccc(Br)cc34)no2)c2cc(Br)ccc21`, the growth in the test on T-47D breast is 71.8%; in the test with BT-549 breast, 79%; with MDA-MB-435 melanoma, 63.3%; in the test on SW-620 colon, -2.17% (active); with MCF7 breast, 38.8%; in the test on HCT-116 colon, 63.5%. Besides, the growth in the test on HCC-2998 colon was 103%; in the test on KM12 colon, 55.2%.

Consider `O=C1CCCc2nc3sc4c(=O)n(-c5ccccc5Cl)nnc4c3cc21`, for which the growth in the test with T-47D breast was 83.8%; with BT-549 breast, 102%; in the test on MDA-MB-435 melanoma, 102%; in the test with SW-620 colon, 102%; with MCF7 breast, 90.4%; in the test on HCT-116 colon, 96%. For the same compound, the growth with HCC-2998 colon was 118%.

`COc1ccc(C2=NN(C(=O)c3cc(OC)c(OC)c(OC)c3)C(c3ccc(N(C)C)cc3)C2)cc1` (stereo unspecified): the growth in the test on T-47D breast was 56.8%; with BT-549 breast, 28.4%; with MDA-MB-435 melanoma, -30.4% (active); with SW-620 colon, 28.3%; in the test with MCF7 breast, 15%; in the test on HCT-116 colon, 11.8%. For the same compound, the growth with HCC-2998 colon was 1.81% (active).

With `CCCCCCCCCCCCCCCCCCOc1ccccc1CC(=O)OCC[N+]1(C)CCOCC1`, the growth is 84.9% in the test with T-47D breast; 82.9% in the test with BT-549 breast; 82.4% in the test with MDA-MB-435 melanoma; 77.1% in the test with SW-620 colon; 79.8% in the test with MCF7 breast; 65.6% with HCT-116 colon. The growth with HCC-2998 colon is 71.8%.

Take `CC[C@H](C)[C@H](NC(=O)[C@H](CCCNC(=N)N)NC(=O)[C@H](Cc1c[nH]c2ccccc12)NC(=O)[C@@H](NC(=O)[C@H](CCCCN)NC(=O)[C@H](CCCCN)NC(=O)[C@@H](NC(=O)[C@@H](NC(=O)[C@@H](NC(=O)[C@H](CCCCN)NC(=O)[C@H](Cc1ccccc1)NC(=O)[C@H](CCCCN)NC(=O)[C@H](CCCCN)NC(=O)[C@H](Cc1ccccc1)NC(=O)[C@@H](NC(=O)[C@@H](N)CCCCN)[C@@H](C)CC)[C@@H](C)O)[C@@H](C)CC)[C@@H](C)CC)C(C)C)C(=O)N[C@@H](Cc1ccccc1)C(=O)NCC(=O)N[C@@H](CCCNC(=N)N)C(=O)N[C@@H](Cc1ccccc1)C(N)=O`: the growth is -30.1% (active) in the test with T-47D breast; 32.5% in the test with BT-549 breast; -17% (active) in the test with MDA-MB-435 melanoma; -14.9% (active) in the test with SW-620 colon; -17% (active) with MCF7 breast; -3.28% (active) in the test on HCT-116 colon. In the test with HCC-2998 colon, the growth is 10.6%.

Consider `CCOC(=O)C1=C(c2ccccc2)N=c2s/c(=C/c3ccc(Br)cc3)c(=O)n2C1c1ccc(O)cc1` (stereo unspecified), for which the growth with T-47D breast was 69.7%; with BT-549 breast it was 95.3%; in the test on MDA-MB-435 melanoma it was 96%; with SW-620 colon it was 94.6%; with MCF7 breast it was 77.1%; in the test on HCT-116 colon, 82.3%. Besides, the results for the growth in the test on HCC-2998 colon and with KM12 colon were 105% and 84.4%, respectively.

As for `Cc1ccc(S(=O)(=O)n2cc(C3C(Cl)C(=O)N3c3ccc(N4CCOCC4=O)cc3)c3ccccc32)cc1` (stereo unspecified), the growth was 51% in the test on T-47D breast; 48.3% in the test with BT-549 breast; -21.2% (active) in the test on MDA-MB-435 melanoma; 26.1% in the test with SW-620 colon; 20.8% in the test with MCF7 breast; 16.5% with HCT-116 colon. Also, the growth was 86.6% in the test on HCC-2998 colon and 85.6% in the test on KM12 colon.

`CCCCc1oc2ccccc2c1C(=O)c1ccc(O)cc1`: the growth in the test with T-47D breast is 75.3%; in the test with BT-549 breast, 70.1%; in the test on MDA-MB-435 melanoma it was 52.2%; in the test with SW-620 colon it was 99.8%; with MCF7 breast, 104%; in the test on HCT-116 colon it was 83.2%. The growth with HCC-2998 colon was 460%; in the test with KM12 colon, 76.4%.

With `Cc1cc2oc(=O)cc(CP(=O)(O)O)c2cc1O`, the growth was 98.8% in the test with T-47D breast; 105% in the test on BT-549 breast; 99.9% with MDA-MB-435 melanoma; 91.3% with SW-620 colon; 88.9% in the test on MCF7 breast; 100% in the test with HCT-116 colon. The growth in the test with HCC-2998 colon was 103%; in the test on KM12 colon, 102%.

Consider `COc1ccc(C2=Nc3c(N)ncnc3NC(c3cccc(Nc4ccnc5cc(C(F)(F)F)ccc45)c3)C2)cc1` (stereo unspecified), for which the growth with T-47D breast is 62%; in the test with BT-549 breast, 80.7%; with MDA-MB-435 melanoma it was 19.1%; in the test on SW-620 colon, 62.3%; in the test on MCF7 breast it was 30.1%; in the test with HCT-116 colon, 40%. Further, the growth with HCC-2998 colon was 72.1%; in the test on KM12 colon it was 47.1%.

Regarding `COc1ccc(C(c2cc(OC)c(OC)c(OC)c2)N2CCN(Cc3ccccc3)CC2)cc1` (stereo unspecified), the growth in the test on T-47D breast is 75.1%; in the test on BT-549 breast, 92.4%; with MDA-MB-435 melanoma it was -32.2% (active); in the test on SW-620 colon it was 43.6%; in the test on MCF7 breast, 47.7%; in the test on HCT-116 colon it was 56.7%. For the same compound, the growth with HCC-2998 colon was 91.9%; with KM12 colon, 40.6%.

On to `CCOC(=O)N1CCN(S(=O)(=O)c2oc(-c3ccc(Cl)cc3)nc2C#N)CC1`, for which the growth in the test with T-47D breast was 65.4%; in the test on BT-549 breast, 92.2%; in the test on MDA-MB-435 melanoma, 98.6%; with SW-620 colon it was -49% (active); in the test with MCF7 breast, 62.2%; in the test on HCT-116 colon it was 14.1%. In addition, the growth with HCC-2998 colon is 104%; with KM12 colon, 108%.

Turning to `CC[C@]12C=CCN3CC[C@@]4(c5ccc(OC)cc5N(C)[C@H]4[C@@](O)(C(=O)OC)[C@@H]1OC(=O)CCCN1CCOCC1)[C@@H]32`, the growth was 106% with T-47D breast; 105% with BT-549 breast; 100% with MDA-MB-435 melanoma; 105% in the test on SW-620 colon; 103% with MCF7 breast; 101% in the test on HCT-116 colon. Further, the growth in the test on HCC-2998 colon was 109%; in the test with KM12 colon it was 107%.

In the case of `N#C/C(=C\c1ccc(Br)cc1)c1cc2ccccc2[nH]1`, the growth in the test on T-47D breast is 74.7%; in the test on BT-549 breast it was 97%; in the test on MDA-MB-435 melanoma, 99.1%; in the test on SW-620 colon, 93.4%; in the test with MCF7 breast, 62.2%; in the test on HCT-116 colon, 84.7%. Also, the growth is 101% in the test with HCC-2998 colon and 90.7% in the test with KM12 colon.

Source of the values: PubChem BioAssay (NCI).
